NPR2 activator = GC-B (human) receptor activation; P20594; AID 1920062; 370,000 tested, 0.11% active; activation, % at 10 µM; HEK293-GC-B cells, CNP EC30, cGMP TR-FRET; 0% at EC30 CNP, 100% saturating CNP;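 active means activation at 10 µM reaching about 35% in either raw or pattern-adjusted values, limit read from the data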
NOD2 RIPK2 PPI = NOD2-RIPK2 protein interaction inhibition | 360,000 tested, 0.38% active | inhibition, % at 4.98 µM | O43353 | CHO BLA complementation NOD2-RIPK2, CCF4 ratio; in the data active means inhibition above about 21%;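 further: 0% = vehicle only and 100% = reference blocker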
TLR9-MyD88 block = TLR9-MyD88 interaction inhibition | Q9NR96+Q99836 | CHO BLA complementation TLR9-MyD88, CCF4 FRET ratio | inhibition, % at 4.98 µM | 340,000 tested, 0.21% active;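 active means inhibition above the mean over all tested compounds plus 3 SD, cut at about 21% in these data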;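 further: 0% = DMSO only wells and 100% = clavulanate BLA inhibitor control wells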
TLR4-MyD88 BLA = inhibitors of human TLR4-MyD88 binding; O00206+Q99836; HeLa CL3-4 TLR4/MyD88 BLA complementation, FRET ratio; inhibition, % at 8.4 µM; 200,000 tested, 0.18% active; in the data active means inhibition above about 25%;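 further: 0% = vehicle and 100% = reference inhibitor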
Neddyl block = cullin neddylation inhibition. 360,000 tested, 0.58% active. P61081+Q13564. TR-FRET cullin neddylation, biochemical. inhibition, % at 25 µM; in the data active means inhibition above about 36%
NPR1 activator = GC-A (human) enzyme activation. AID 1671463. activation, % at 10 µM. HEK293 GC-A cells, cGMP TR-FRET, EC30 ANP; 0% at EC30 ANP, 100% saturating ANP. 370,000 tested, 0.14% active; in the data active means activation above about 40%
Target sequence (P16066 whole entry, looked up): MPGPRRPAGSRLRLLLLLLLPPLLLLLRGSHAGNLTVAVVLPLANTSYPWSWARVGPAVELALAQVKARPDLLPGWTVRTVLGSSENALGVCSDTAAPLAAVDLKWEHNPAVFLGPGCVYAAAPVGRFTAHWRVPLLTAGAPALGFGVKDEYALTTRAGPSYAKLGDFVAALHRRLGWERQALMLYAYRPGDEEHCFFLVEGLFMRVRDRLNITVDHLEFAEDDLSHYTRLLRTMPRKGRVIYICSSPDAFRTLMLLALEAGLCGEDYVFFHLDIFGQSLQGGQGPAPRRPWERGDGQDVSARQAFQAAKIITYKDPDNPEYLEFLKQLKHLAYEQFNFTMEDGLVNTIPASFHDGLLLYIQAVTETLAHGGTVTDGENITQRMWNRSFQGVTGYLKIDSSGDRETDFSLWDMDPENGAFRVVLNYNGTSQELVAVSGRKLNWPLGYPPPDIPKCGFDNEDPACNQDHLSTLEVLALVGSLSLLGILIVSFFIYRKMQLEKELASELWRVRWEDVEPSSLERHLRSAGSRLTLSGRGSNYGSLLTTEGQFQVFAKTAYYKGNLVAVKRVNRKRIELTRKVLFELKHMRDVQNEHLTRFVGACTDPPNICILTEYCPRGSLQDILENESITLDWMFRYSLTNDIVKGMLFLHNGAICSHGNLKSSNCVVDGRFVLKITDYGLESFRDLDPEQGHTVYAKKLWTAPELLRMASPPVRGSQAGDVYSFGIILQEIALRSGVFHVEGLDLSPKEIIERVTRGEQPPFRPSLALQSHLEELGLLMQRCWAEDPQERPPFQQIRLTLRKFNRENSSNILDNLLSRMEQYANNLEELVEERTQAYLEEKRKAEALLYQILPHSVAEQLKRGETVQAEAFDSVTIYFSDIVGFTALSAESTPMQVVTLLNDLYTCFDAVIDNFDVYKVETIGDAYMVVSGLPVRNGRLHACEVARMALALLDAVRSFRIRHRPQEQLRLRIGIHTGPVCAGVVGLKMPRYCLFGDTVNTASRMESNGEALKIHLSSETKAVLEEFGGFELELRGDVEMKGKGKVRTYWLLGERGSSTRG
TLR9-MyD88 conf = TLR9-MyD88 interaction inhibition, confirmation | inhibition, % at 4.98 µM | CHO TLR9/MyD88 BLA complementation, CCF4 FRET ratio | shares compounds with TLR9-MyD88 block | AID 540250 | 680 tested, 51% active;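 active means mean inhibition across three repeats above about 21% taken from the earlier screen, limit read from the data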;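 further: blue over green emission ratio reports constitutive TLR9 MyD88 association via BLA complementation; 0% = DMSO vehicle wells and 100% = clavulanate BLA inhibitor wells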
BLA counter = beta-lactamase reporter inhibition, counter-screen artifact | shares compounds with TLR9-MyD88 block | CHO-BLA cells, CCF4 FRET ratio, BLA reporter | inhibition, % at 4.98 µM | 680 tested, 7% active;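 active means mean inhibition above a 50% cutoff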;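 further: counterscreen of TLR9-MyD88 hits on CMV-driven BLA in CHO-K1 cells; 0% = DMSO alone and 100% = clavulanate blocking BLA; higher means less blue over green ratio so more BLA blockade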
TLR9 CHO cytotox = CHO cell toxicity counter-screen for TLR9-MyD88 inhibitors | AID 588336 | inhibition, % at 4.98 µM | 680 tested, 39% active | shares compounds with TLR9-MyD88 block | TLR9-MyD88 CHO cells cytotoxicity, luminescence; in the data active means inhibition above about 11%
* marks the source's active call; other numbers are inactive results; / = no result given. An excerpt weighted towards active compounds, which were near 1.2% of everything screened.

SMILES	NPR2 activator	NOD2 RIPK2 PPI	TLR9-MyD88 block	TLR4-MyD88 BLA	Neddyl block	NPR1 activator	TLR9-MyD88 conf	BLA counter	TLR9 CHO cytotox
CS(=O)(=O)Nc1nc2n(n1)C(c1ccccc1)C=C(c1ccc(Br)cc1)N2 (configuration not stated)	/	47*	37*	17	11	/	8	9	2
CCOC(=O)c1c(NC(=O)CSc2nnc(-c3ccc(OC)cc3)o2)sc2c1CCC2	-11	-10	-2	7	-8	-2	/	/	/
C#CCNC(=O)CSCc1nc(-c2ccc(OCC)cc2)oc1C	-10	/	/	/	/	-1	/	/	/
COc1ccc(Cn2c(O)c(/C=N/NC(=O)c3cccnc3)c3ccccc3c2=O)cc1	7	17	26*	2	43*	1	12	11	9
COc1ccc(NC(=O)Cn2c(CCC(=O)O)ccc2-c2ccccc2)cc1	3	-6	-9	/	13	4	/	/	/
COc1ccccc1C(=O)Nc1onc(C)c1C#N	6	-6	22*	7	4	-2	-1	-2	-2
O=C1C=CC2=C3c4cc(O)c(O)cc4CC3(O)COC2=C1O (configuration not stated)	-4	-7	-6	/	-13	-12	/	/	/
O=S(=O)(c1ccccc1)c1nc(Nc2cccc(O)c2)sc1Cl	2	7	21*	-8	14	5	-1	-3	-1
COc1ccc(CN2CCC(CNC(=O)NC3CCCCC3)CC2)cc1	-9	2	22*	6	-8	1	-1	2	0
Cc1[nH]c2ccc(C(=O)OC(C)C(=O)N(C)C3CCCCC3)cc2c1C (configuration not stated)	-5	1	-10	/	34	-4	/	/	/
Cc1cccc(C(=O)Oc2ccc(/C=N/NC(=O)c3cc(O)cc(O)c3)cc2)c1	-3	5	-8	/	1	0	/	/	/
Cc1ccc(Cn2c(=N)c(C(=O)NCC3CCCO3)cc3c(=O)n4ccccc4nc32)cc1 (configuration not stated)	27	-22	-29	/	/	34	/	/	/
O=C(CCc1ccccc1)NCCSc1ccccc1	1	2	15	2	-4	-4	/	/	/
O=C(Nc1cccc(-c2cn3ccccc3n2)c1)c1cnccn1	2	-3	-2	-5	5	3	/	/	/
CC(C)(C)c1ccc(-c2cn(C[C@H](Cc3ccccc3)n3c(=O)c4ccccc4n3Cc3ccco3)nn2)cc1	-3	/	/	/	/	2	/	/	/
COC(=O)CCC(=O)N1C2=NC3=C(C(=O)N(Cc4ccc5c(c4)OCO5)C3=O)C3N(C)c4ccccc4[C@]23C[C@H]1CO (some centres not stated)	-3	/	/	/	/	0	/	/	/
O=S1(=O)Nc2c(ccc3cccnc23)-c2ccccc21	/	25*	21*	7	52*	/	33*	17	99*
CCN(CC)C(=O)CSc1nc(-c2cccs2)cc(-c2cccs2)c1C#N	6	-7	-7	14	19	-2	/	/	/
COC(=O)c1cc(C#N)c(N2CCOCC2)nc1C	-6	-7	22*	-5	7	-1	-4	-4	0
O=[N+]([O-])c1ccc(C=NNc2ccccc2)cc1	-2	5	16	/	-61	-1	/	/	/
Cc1cc(/C=C2\Cc3ccccc3C2=O)c(C)n1-c1ccccc1	-5	10	21*	1	/	1	19	23	8
N#Cc1ccc(-c2cccnc2)nc1SCC(=O)c1ccccc1	2	14	21*	/	-162	4	9	9	10
CCOC(=O)COc1ccc(/C=C/[N+](=O)[O-])c(OCC(=O)OCC)c1	0	1	22*	11	0	9	13	-2	28*
CS(=O)(=O)c1ncc(Cl)c(C(=O)Nc2ccc(N3CCOCC3)cc2)n1	/	47*	43*	25	5	/	47*	34	95*
COc1ccc(NC(=O)c2cc(-c3cc(Cl)ccc3C)n[nH]2)c(OC)c1	0	2	/	/	-3	4	/	/	/
SMILES	NPR2 activator	NOD2 RIPK2 PPI	TLR9-MyD88 block	TLR4-MyD88 BLA	Neddyl block	NPR1 activator	TLR9-MyD88 conf	BLA counter	TLR9 CHO cytotox
CC(=O)N1CCN(C(=O)CN2C(=O)NC(C)(c3ccc4ccccc4c3)C2=O)CC1 (configuration not stated)	0	-4	-1	/	1	2	/	/	/
O=C1c2ccccc2NC(c2ccc(-c3cccc([N+](=O)[O-])c3)o2)N1O (configuration not stated)	-5	3	22*	2	-23	0	8	7	43*
Cn1c(CNC(=O)CCNC(=O)c2ccccc2)cc(=O)n(C)c1=O	2	3	26*	/	-8	-2	2	2	0
CCOC(=O)C1=CCN(S(=O)(=O)c2cccc(Cl)c2)C1c1cccc(Cl)c1 (configuration not stated)	1	/	/	/	/	-6	/	/	/
O=C(CN1CCN(c2ccc([N+](=O)[O-])cc2)CC1)c1ccccc1	4	-4	17	/	-31	5	/	/	/
CS(=O)(=O)c1ncc(Cl)c(C(=O)Nc2ccc(OC(F)F)cc2)n1	/	73*	42*	/	7	/	45*	41	97*
O=Nc1c(O)n(Cc2ccc(Cl)cc2Cl)c2ccccc12	-5	16	33*	0	-19	-16	23*	20	2
CCOC(=O)[C@@]12CN(C(=O)OC(C)(C)C)CC=C1N(Cc1ccc(OC)cc1)C(=O)[C@H]2CC(=O)NCCc1ccccc1OC	-4	/	/	/	/	-2	/	/	/
Cc1ccc(Cn2c(O)c(N=O)c3ccccc32)cc1	-1	13	24*	9	-13	1	1	3	5
COc1ccccc1C1C=C(c2ccc(Cl)cc2)Nc2nc(N3C(=O)CCC3=O)nn21 (configuration not stated)	3	53*	47*	8	/	1	14	19	-2
COc1cccc(C2=CC(c3ccc(OC)c(OC)c3OC)n3nnnc3N2)c1 (configuration not stated)	3	15	22*	1	30	-7	3	4	3
O=C(OCc1ccccc1)[C@H](Cc1ccccc1)NC(=O)[C@@H]1CC=C[C@@H]2CCN(Cc3ccc(Cl)cc3)C(=O)[C@@H]21	-2	/	/	/	/	-6	/	/	/
COc1ccc(NC(=O)c2c[nH]c(=O)n(-c3ccc(C)c(C)c3)c2=O)cc1OC	-6	-26	3	-13	0	-5	/	/	/
